Assay results taken from PubChem BioAssay (NCI).
Values joined by “and” are separate entries in the source; they are usually repeats but may differ in a detail not shown here. Identical values can stand only once. This is part of a sample that, as a whole, favours compounds with a hit. Of some 79,000 tested, about 15% had one in any assay. The source holds several records for some structures; these can differ, active in one and inactive in another. Active and inactive are the calls of the source. Rule as the data show it: active = growth inhibition above about 70%; inactive = the rest. Where a SMILES comes first, the peptide text is derived from it.

test: NCI Yeast Anticancer Drug Screen. Data for the mec2-1 strain (AID 157); settings: S. cerevisiae mec2-1 strain, at 50.0 µM, stronger effect = higher value
How it was run: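 Strain: mec2-1 (DNA repair/cell cycle alteration). Compound exposure, then growth measured; inhibition expressed relative to vehicle.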

SMILES	growth inhibition
Cc1cccc(Cc2ccccc2Cl)c1O	38% (inactive)
OC1CN(Cc2ccccc2)C[C@@H]1O (stereo partly drawn)	-7.9% (inactive)
BrC(c1cccc2ccccc12)c1cccc2ccccc12	94.7% (active)
COc1nc(NC2OC(CO)C(O)C(O)C2O)c(Cl)c(=O)n1C (stereo not drawn)	74.5% (active)
O=S(=O)(CC(Cl)c1ccccc1)c1nc2ccccc2s1 (stereo not drawn)	79.1% (active)
CCCCCCCCCCCCOS(=O)(=O)O	-36.6% (inactive) and 98.2% (active) and 32.4% (inactive)
O=C(NNc1ccnc2cc(Cl)ccc12)/C(=C/c1ccc2c(c1)OCO2)NC(=O)c1ccccc1	77.3% (active)
O=C(CCN1CCN2c3ccccc3CCC2C1)c1ccc(F)cc1 (stereo not drawn)	91.5% (active) and 43.5% (inactive)
CC1C[C@]2(C)C(=O)Nc3ccccc3[C@@H]2Nc2ccccc21 (stereo partly drawn)	93.8% (active)
Nc1nc(=S)c2ncn(C3OC(CO)C(O)C3O)c2[nH]1 (stereo not drawn)	0.4% (inactive) and 92.5% (active)
O=C(O)c1c2ccccc2nc2[nH]c(=O)[nH]c(=O)c12	-5.05% (inactive) and 33.4% (inactive)
N#Cc1c(/N=C/c2ccccc2Cl)sc2c1CCC2	-0.55% (inactive)
CCC1=C(C)/C(=C/c2[nH]c(C)c(CC)c2C)N=C1C	66.5% (inactive) and -2.85% (inactive)
O=C(O)c1ccccc1C(=O)O	-14.8% (inactive) and 5.1% (inactive)
Cc1cc(C)nc(NS(=O)(=O)c2ccc(Nc3c4ccccc4nc4c(C(=O)NCCCN(CCO)CCO)cccc34)cc2)n1	25.8% (inactive)
CCCCCCCCCCCCCCCCCCOCC(COP(=O)([O-])OCC[N+](C)(C)C)OC (stereo not drawn)	91.4% (active) and -4.35% (inactive)
S=c1nc[nH]c2[nH]ccc12	0.6% (inactive)
C=C[C@]1(C)C=C2C(O)CC3C(C)(C)CCC[C@]3(CO)C2CC1 (stereo partly drawn)	99.6% (active)
c1ccc(-c2cnc(-c3ccc(-c4ncc(-c5ccccc5)o4)cc3)o2)cc1	-27.4% (inactive)

SMILES	growth inhibition
Nc1ccc2c(ccc3ccc4ccccc4c32)c1	96.8% (active)
O/N=C(\CC(O)(C(F)(F)F)C(F)(F)F)c1cccc(Cl)c1	93.6% (active)
CC(=O)OC1CCC2(C)C(CCC3C4CCC(OC(C)=O)C4(C)CCC32)O1 (stereo not drawn)	15.1% (inactive)
Cc1[nH]c2ccccc2c1C1Cc2ccccc2N1 (stereo not drawn)	36.2% (inactive) and 78.5% (active)
COc1ccc(C2c3cc4c(cc3OC(NNC(N)=O)C2C)OCO4)cc1 (stereo not drawn)	80.4% (active)
Oc1ccc(C(O)(c2ccccc2)c2ccccc2)cc1	91.2% (active) and 89.2% (active)
COc1ccc(CC(=O)c2ccc(O)cc2O)cc1	42.3% (inactive)
COC(=O)C#CC(=O)OC	9.8% (inactive) and 77.9% (active)
O=C1OC2=C(c3ccccc3)CCCC2C1=O (stereo not drawn)	78.5% (active) and 4.7% (inactive)
CC(C)C(NC(=O)C(N)CCC(=O)O)C(=O)O (stereo not drawn) (H-Glu-Val-OH; configuration not given here)	2.15% (inactive)
CC1(C)CC(=O)C2=C(C1)OC1=C(CC(C)(C)CC1=O)C2c1ccccc1Cl (stereo not drawn)	-7.45% (inactive)
O=C(CC(=O)CC(O)(c1ccccc1)c1ccccc1)CC(=O)c1ccccc1	98% (active)
O=Nc1ccc(C=C2C(=O)C=CC2=O)cc1	99.7% (active)
C[N+]1(Cc2ccc(Cl)c(Cl)c2)CCCC1C1CCCN(Cc2ccc(Cl)c(Cl)c2)C1 (stereo not drawn)	-3.95% (inactive) and 3.6% (inactive)
C[C@H]1CC[C@H]([C@@H](C)[C@H]2[C@@H](O)C[C@H]3[C@@H]4CC[C@H]5C[C@@H](O)CC[C@]5(C)[C@H]4CC[C@]23C)NC1	91.8% (active) and 85.7% (active)
CCOP(=O)(OCC)C(C)(CC)NC(=O)C(C(F)(F)F)C(F)(F)F (stereo not drawn)	-14.8% (inactive) and 4% (inactive)
[N-]=[N+]=NC(=O)Nc1cccc(C(F)(F)F)c1	99% (active)
NC(C/[N+]([O-])=N/O)C(=O)O (stereo not drawn)	11.1% (inactive) and 22.1% (inactive) and 33.5% (inactive)
NC(=O)N/N=C/c1ccc([N+](=O)[O-])o1	13.8% (inactive) and 8.3% (inactive)
